{"source": "the supplement of paper PMC6555819", "assay_in_all_cases": "PBM binding z-score (relative to random genomic background probes); higher = stronger binding; sequences stand for … in GC…GCGATTGACAGCGTAGAATGAAGG", "key": {"[1]": {"system": "RARb homodimer (NR concentration 270 nM)", "summary_of_the_method": "(§1)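 Binding z-scores were set against random background probes. The data came from custom Agilent 4×180K protein-binding microarrays carrying double-stranded probes with 34-nt variable regions, incubated 1 h with ligand-free nuclear receptor dimers. Partner-specific antibodies detected binding, and scanned fluorescence was regression-normalized.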"}, "[2]": {"system": "RARg:RXRa (NR concentration 270 nM, RXRa partner concentration 90 nM)", "summary_of_the_method": "as §1"}, "[3]": {"system": "RARg homodimer (NR concentration 270 nM)", "summary_of_the_method": "as §1"}, "[4]": {"system": "RXRa DBDmut IVT, anti-RXR (DBD mutation: RXRa K156A/R161A, NR concentration 90 nM)", "summary_of_the_method": "as §1"}, "[5]": {"system": "RXRa homodimer (NR concentration 180 nM)", "summary_of_the_method": "as §1"}, "[6]": {"system": "THRa:RXRa (NR concentration 90 nM, RXRa partner concentration 90 nM)", "summary_of_the_method": "as §1"}, "[7]": {"system": "THRa homodimer (NR concentration 90 nM)", "summary_of_the_method": "as §1"}, "[8]": {"system": "VDR homodimer (NR concentration 270 nM)", "summary_of_the_method": "as §1"}}}
{"sequence": "GCTAGCAGGCCATTTGGGTAACTCAATGACGGGC", "values": [{"measurement": "PBM binding z-score", "setting": "[1]", "result": -0.555}, {"measurement": "PBM binding z-score", "setting": "[2]", "result": -0.388}, {"measurement": "PBM binding z-score", "setting": "[3]", "result": -0.283}, {"measurement": "PBM binding z-score", "setting": "[4]", "result": -0.499}, {"measurement": "PBM binding z-score", "setting": "[5]", "result": -0.0687}, {"measurement": "PBM binding z-score", "setting": "[6]", "result": -0.0773}, {"measurement": "PBM binding z-score", "setting": "[7]", "result": -0.78}, {"measurement": "PBM binding z-score", "setting": "[8]", "result": -0.461}]}
{"sequence": "GTACCGAGGTGAATAGGTCGTTGATGAGTAGGCG", "values": [{"measurement": "PBM binding z-score", "setting": "[1]", "result": 1.73}, {"measurement": "PBM binding z-score", "setting": "[2]", "result": 2.95}, {"measurement": "PBM binding z-score", "setting": "[3]", "result": 1.64}, {"measurement": "PBM binding z-score", "setting": "[4]", "result": -0.0161}, {"measurement": "PBM binding z-score", "setting": "[5]", "result": 2.11}, {"measurement": "PBM binding z-score", "setting": "[6]", "result": 2.15}, {"measurement": "PBM binding z-score", "setting": "[7]", "result": 0.482}, {"measurement": "PBM binding z-score", "setting": "[8]", "result": 0.202}]}
{"sequence": "CGAACTAGGTGAAGGACAGTGAATCTCCGCACGC", "values": [{"measurement": "PBM binding z-score", "setting": "[1]", "result": 0.454}, {"measurement": "PBM binding z-score", "setting": "[2]", "result": 0.04}, {"measurement": "PBM binding z-score", "setting": "[3]", "result": 0.23}, {"measurement": "PBM binding z-score", "setting": "[4]", "result": -0.281}, {"measurement": "PBM binding z-score", "setting": "[5]", "result": 0.265}, {"measurement": "PBM binding z-score", "setting": "[6]", "result": 0.232}, {"measurement": "PBM binding z-score", "setting": "[7]", "result": -0.201}, {"measurement": "PBM binding z-score", "setting": "[8]", "result": -0.373}]}
{"sequence": "TTACCAAGGTGAAAGGTGGTTGATGCACGCCTTG", "values": [{"measurement": "PBM binding z-score", "setting": "[1]", "result": 0.622}, {"measurement": "PBM binding z-score", "setting": "[2]", "result": 0.898}, {"measurement": "PBM binding z-score", "setting": "[3]", "result": 0.626}, {"measurement": "PBM binding z-score", "setting": "[4]", "result": -0.437}, {"measurement": "PBM binding z-score", "setting": "[5]", "result": 1.61}, {"measurement": "PBM binding z-score", "setting": "[6]", "result": 1.73}, {"measurement": "PBM binding z-score", "setting": "[7]", "result": 0.529}, {"measurement": "PBM binding z-score", "setting": "[8]", "result": -0.166}]}
{"sequence": "CAAACTAGGTCACCGGAAGGTCAAAGTCCGCATG", "values": [{"measurement": "PBM binding z-score", "setting": "[1]", "result": 5.88}, {"measurement": "PBM binding z-score", "setting": "[2]", "result": 8.43}, {"measurement": "PBM binding z-score", "setting": "[3]", "result": 7.82}, {"measurement": "PBM binding z-score", "setting": "[4]", "result": 2.05}, {"measurement": "PBM binding z-score", "setting": "[5]", "result": 6.69}, {"measurement": "PBM binding z-score", "setting": "[6]", "result": 4.6}, {"measurement": "PBM binding z-score", "setting": "[7]", "result": 2.95}, {"measurement": "PBM binding z-score", "setting": "[8]", "result": 3.43}]}
{"sequence": "TTACCAAGGTGAGCTGAGGTCGCTGATCCAACTC", "values": [{"measurement": "PBM binding z-score", "setting": "[1]", "result": 1.76}, {"measurement": "PBM binding z-score", "setting": "[2]", "result": 1.33}, {"measurement": "PBM binding z-score", "setting": "[3]", "result": 1.22}, {"measurement": "PBM binding z-score", "setting": "[4]", "result": -0.393}, {"measurement": "PBM binding z-score", "setting": "[5]", "result": 1.2}, {"measurement": "PBM binding z-score", "setting": "[6]", "result": 4.95}, {"measurement": "PBM binding z-score", "setting": "[7]", "result": 2.17}, {"measurement": "PBM binding z-score", "setting": "[8]", "result": 0.556}]}
{"sequence": "CAGTCTAGGTCAGGGCCAGTATAGGAGGAACGTT", "values": [{"measurement": "PBM binding z-score", "setting": "[1]", "result": 2.84}, {"measurement": "PBM binding z-score", "setting": "[2]", "result": 3.02}, {"measurement": "PBM binding z-score", "setting": "[3]", "result": 3.96}, {"measurement": "PBM binding z-score", "setting": "[4]", "result": 0.701}, {"measurement": "PBM binding z-score", "setting": "[5]", "result": 1.55}, {"measurement": "PBM binding z-score", "setting": "[6]", "result": 2.42}, {"measurement": "PBM binding z-score", "setting": "[7]", "result": 1.52}, {"measurement": "PBM binding z-score", "setting": "[8]", "result": 0.322}]}
